Screening results as filed in PubChem.
Only some compounds are listed: those with a hit (about 8.1% of all), similar ones and a draw of the others.
ClpP mod: qHTS Assay for Activators of ClpP. ATP-dependent Clp protease proteolytic subunit (Bacillus subtilis (strain 168)), P80244. purified B. subtilis ClpP, FRET peptide cleavage, 20 min. Potency, µM (highest dose often 57.5 µM). actives 1.9% (n = 340,000); active = well fitted falling curve with a large enough effect; inconclusive = small, poorly fitted or top-dose-only effect; inactive = no such curve, though single readings can be large or run the other way; also: the source files actives as falling curves though it sought activators and does not explain the sign; nearly all actives have a fitted effect of over 65% in size
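Purified B. subtilis ClpP, 10 microg/mL final in Tris/HCl pH8 with KCl, BSA, glycerol and Tween-20, cleaved an Abz/nitrotyrosine-quenched decapeptide. Fluorescence (ex 320, em 430) was read at 0 and 20 min at room temperature. Delta was normalized to 5.8 microM ADEP and DMSO/no-enzyme controls.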
PINK1 expr mod: A Quantitative High throughput Screen to Identify Chemical Modulators of PINK1 Expression | Potency, µM (doses to about 76.6 µM), most hits filed as activators | actives 0.2% (n = 410,000) | PINK1 immunofluorescence, high-content cytometry, 24 h; active = well fitted activation curve with a large enough effect; inconclusive = small, poorly fitted or top-dose-only effect; cell line not stated here; also: nearly all actives have a fitted effect of over 65% in size
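Stable cell line, 250 cells/well, 12 h attachment; compounds pinned at 5 concentrations, 24 h; CCCP control. Fixed with nuclear dye, primary antibodies 12 h at 10 degrees C, secondary plus cell stain; laser-scanning cytometer read.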
RORgamma inh: qHTS for inhibitors of ROR gamma transcriptional activity; Nuclear receptor ROR-gamma (Mus musculus), P51450; Drosophila S2 Gal4-RORgamma UAS-luciferase reporter, 20 h; Potency, µM (series often up to 53.6 µM), usual class: inhibitors; actives 5.4% (n = 310,000); also: nearly all actives have a fitted effect of over 60% in size
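Drosophila S2 cells stably expressing Gal4-DBD/mouse RORγ fusion under metallothionein promoter plus UAS-luciferase; compound 1 h, then 700 uM CuSO4 induction for 20 h at ambient temperature; inhibition read as reduced luminescence.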
Sfp PPTase inh: qHTS Assay for Inhibitors of Bacillus subtilis Sfp phosphopantetheinyl transferase (PPTase) | AID 1490, 2009 | Biochemical Sfp PPTase activity, qHTS | 4'-phosphopantetheinyl transferase ffp (Bacillus subtilis), Q9F4F7 | actives 3.5% (n = 310,000) | Potency, µM, most hits filed as inhibitors;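 also: the enzyme is Sfp with the accession as filed and its product quenches rhodamine fluorescence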
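Fluorescence-quenching assay with 15 nM Sfp, 5 uM rhodamine-CoA and 12.5 uM BHQ-2-labelled ybbR peptide in pH 7.6 Hepes/MgCl2 buffer. Enzyme was pre-incubated with compound for 15 min at room temperature. Rate was taken from the 30-min fluorescence change (525/598 nm).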
Gal4-VP16 FLuc: VP16 counterscreen qHTS for inhibitors of ROR gamma transcriptional activity | Drosophila S2 Gal4-VP16 UAS-luciferase, luminescence, 20 h | actives 3.5% (n = 310,000) | AID 2546, 2010 | Potency, µM (titrated, usually from 53.6 µM), usual class: inhibitors;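 also: Gal4-VP16 expression switched on by copper sulfate through the metallothionein promoter; nearly all actives have a fitted effect of over 50% in size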
Epigenetic derep: Quantitative High-Throughput Screen for Regulators of Epigenetic Control | murine LDR cells, GFP reporter derepression, 30 h | Potency, µM (series often up to 53.9 µM), actives largely listed as activators | actives 0.2% (n = 280,000) | AID 1865, 2009; also: nearly all actives have a fitted effect of over 60% in size
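Derepression of a silenced CMV-GFP reporter in murine LDR cells is scored by enumerating GFP-positive cells with a laser-scanning microplate cytometer after 30 hours of treatment at 37 C.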
Hits are given with their value; . = inactive; ? = inconclusive; / = not tested or not shown; ! = a repeat was not active; [ ] = dose if it differs, or a comment. Unless noted, calls follow the shape of the dose curve; as a rule, active = well fitted curve in the direction sought with a large enough effect; inconclusive = small, poorly fitted or top-dose-only effect, or another doubt; inactive = no such curve, though single readings can be large; an effect the other way counts as inactive or inconclusive.

SMILES	ClpP mod	PINK1 expr mod	RORgamma inh	Sfp PPTase inh	Gal4-VP16 FLuc	Epigenetic derep
O=c1cc(CSc2nnc(Nc3ccccc3F)s2)nc2sccn12	/	.	.	.	.	.
CC(C)(C)OC(=O)N1CCC(c2c(C(=O)NCCN3CCc4ccccc4C3)cnn2-c2ccc(F)cc2)CC1	.	.	/	/	/	.
CC(C)c1c(C(=O)NCCN2CCOCC2)cnn1-c1nccc(-c2ccco2)n1	/	.	/	/	/	/
CC(/C=N/NC(=O)c1nn(C)c(C)c1Br)=C\c1ccccc1	.	.	0.16µM	.	?	.
CCOC(=O)C1CCCN(C(=O)/C=C/c2ccc(Cl)cc2)C1 (stereo unspecified)	.	.	?	.	.	.
Cc1ccc(CNC(=O)C(CC(C)C)N2Cc3ccccc3C2=O)cc1 (stereo unspecified)	.	.	/	/	/	.
S=C(Nc1ccccc1)N1CCOCC1	/	.	.	.	.	.
CCn1cc(CN2CCOc3ccc(C(O)C4CCCCC4)cc3C2)c(C)n1 (stereo unspecified)	/	.	/	/	/	/
CCCCC1(CCCC)NC(=S)N(Nc2ccc(C)cc2)C1=O	.	.	?	.	.	.
COc1cc2cc(CN(Cc3nnnn3C3CCCC3)C3CCCC3)c(=O)[nH]c2cc1OC	/	/	.	.	.	.
O=C(NCc1ccc2c(c1)OCO2)c1ccc2c(c1)C(=O)N(Cc1cccnc1)C2=O	17.8µM	.	.	.	.	.
CCOc1ccc(C(=O)Nc2ccc3oc(-c4cccnc4)nc3c2)cc1	.	.	/	/	/	.
Cc1ccccc1-n1ccnc1SCC(=O)O	.	.	.	.	.	.
CC(C)c1ccc(-n2c(-c3ccccc3)c[n+]3c2CCc2ccccc2-3)cc1	/	?	4.47µM	.	3.55µM	.
CCCCn1c(NC(C)=O)c(C#N)c2nc3ccccc3nc21	28µM	.	.	.	.	.
Cc1ccc(CSc2nnc(SCC(=O)N/N=C/C=C/c3ccco3)s2)cc1	.	.	7.08µM	39.8µM	11.2µM	.
O=C(Nc1ccc(NC(=O)c2ccco2)nc1)c1cccc(F)c1	/	.	.	.	.	/
COc1ccc(-c2cc(=O)c3c(O)c(OC)c(OC)c(OC)c3o2)cc1	.	.	.	.	.	.
O=C(Nc1nnc(C2=COCCO2)o1)C1CCCCC1	/	.	.	.	.	.
CCCCN(CCCNC(=O)CN1N=C(c2ccccc2)CCC1=O)c1ccccc1	.	.	/	/	/	.
O=C(Nc1nc(-c2ccco2)c(-c2ccco2)s1)C1CC(=O)N(c2ccc3c(c2)OCCO3)C1 (stereo unspecified)	.	.	.	10µM	.	.
COc1ccc(NCc2ccccc2-c2nnc(-c3ccccc3)o2)cc1Cl	.	.	/	/	/	.
O=C(N/N=C/c1c(O)ccc2ccccc12)Nc1ccccc1	.	.	/	/	/	/
CCc1cc2c(cc3c(=O)n(CCCC(=O)NCc4cccc(Cl)c4)ncn32)s1	.	.	/	/	/	.
COc1ccc(-c2c(=O)n(OC)c3ccccc3[n+]2[O-])cc1OC	.	.	.	56µM	.	/
SMILES	ClpP mod	PINK1 expr mod	RORgamma inh	Sfp PPTase inh	Gal4-VP16 FLuc	Epigenetic derep
Cc1cc(C)nc(-n2nc(C)c(Oc3ccccc3O)c2C)n1	28.2µM	.	10µM	.	?	.
Cc1ccc2c(Cl)cc(Cl)c(OCC(=O)N3CCCC3)c2n1	.	.	14µM	.	?	.
Cc1ccc(Nc2nnc(SCC(=O)Nc3ccccc3[N+](=O)[O-])s2)cc1	.	.	?	.	.	.
C=C(C)CNC(=S)N=Nc1c(O)[nH]c2ccc([N+](=O)[O-])cc12	/	.	2.5µM	.	13µM	.
Cc1ccc(-n2nc(C)c(/C=N/n3c(C)n[nH]c3=S)c2Cl)cc1	/	.	3.5µM	.	.	.
CC(=O)Nc1ccc(S(=O)(=O)N2CCN(C)CC2)cc1	.	.	.	.	.	.
Cc1cccc2cc(C(c3nnnn3C(C)(C)C)N3CCN(C(=O)c4ccco4)CC3)c(=O)[nH]c12 (stereo unspecified)	.	.	.[0.365 µM]	56µM	/	.
O=[N+]([O-])c1cccc(-c2ccc(/C=N/Nc3nc(N4CCCCC4)nc(N4CCCCC4)n3)o2)c1	/	.	10µM	.	.	.
C/C(=N\NC(=O)c1ccc(O)cc1)c1cc2ccccc2o1	/	.	6.3µM	.	10µM	.
CCOc1ccc(OCC)c(NC(=O)CCCN2C(=S)NC(C)(C)CC2C)c1 (stereo unspecified)	.	.	6.3µM	.	6.3µM	.
COC(=O)CCSc1nc2sc3c(c2c(=O)n1Cc1ccccc1)CCC(C(C)(C)C)C3 (stereo unspecified)	.	.	/	/	/	.
O=c1c2cccnc2[nH]c(=S)n1Cc1ccccc1	.	.	10µM	.	3.98µM	.
Cn1c(=O)c2c(SCC(=O)Nc3ccc(F)cc3F)nc(C3CCCC3)nc2n(C)c1=O	.	.	/	/	/	.
CC1Cc2ccccc2N1Cc1nc2cc(Cl)ccc2c(=O)[nH]1 (stereo unspecified)	13µM	.	.	.	.	.
CCc1ccc(-c2cc(C(=O)NCc3ccccn3)c3ccccc3n2)cc1	14µM	.	?	?	?	.
CCCc1ccc(-c2cc(C(=O)NC3=NCCS3)c3ccccc3n2)cc1	.	.	1.8µM	?	1.6µM	.
COC(=O)c1cc(C#N)c(NCc2ccccc2)nc1C	31.6µM	.	.	.	.	.
Cn1cnc([N+](=O)[O-])c1NC(C)(C)C	.	.	.	.	.	.
CC[n+]1c(/C=C/C=C/N(C(C)=O)c2ccccc2)sc2ccccc21	.	?	.	50µM	.	.
COc1ccc(-c2nc3nc(SC)nn3cc2C)cc1F	/	.	.	.	25µM	.
Cc1ccc(S(=O)(=O)CCC(=O)OCC(=O)N(Cc2ccccc2)C(C)C)cc1	16µM	.	/	/	/	/
CCOc1ccccc1NC(=O)CSc1cc(=O)n(CC)c2ccccc12	.	.	/	/	/	.
CC(C)(C)C1CCC(=NNC(=S)Nc2cccnc2)CC1 (stereo unspecified)	/	.	?	?	.	.
C=CCn1c(O)c(N=NC(=S)Nc2ccccc2F)c2cc(S(=O)(=O)N3CCOCC3)ccc21	.	.	0.45µM	.	2µM	.
COc1cc(OC)c(-c2sc(Nc3ccccc3)n[n+]2-c2ccc(F)cc2)cc1OC	.	.	.	.	.	/
O=C(O)c1ccc(/C=N/n2c(C3CCCCC3)n[nH]c2=S)cc1	/	.	.	.	.	/
Cc1ccc(C)c(OCCCC(C)(C)C(=O)O)c1	.	.	.	.	20µM!	.
O=S1(=O)c2ccccc2N(Cc2ccc(Cl)cc2F)c2ccccc21	.	.	/	/	/	.
